Reference: the supplement of paper PMC8728848
This excerpt belongs to a sample that is enriched for the strongest signals.

Assays:
Experiment in all cases: glycan array binding signal (z-score within array); higher = stronger binding
Details in all cases: glycan notation: IUPAC condensed, linker removed
[1] = molecular target: Fuc(a1-2)Gal(b1-3)GlcNAc(b1-2)Man(a1-3)[Fuc(a1-2)Gal(b1-3)GlcNAc(b1-2)Man(a1-6)]Man(b1-4)GlcNAc(b1-4)[Fuc(a1-6)]GlcNAc
In short: (§1)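 Glycan array data were curated from 3228 arrays in the Consortium for Functional Glycomics database and kept only where the protein sequence was available. Glycan names were converted to IUPAC-condensed notation, and columns mapping to the same glycan were averaged. The binding signal is a within-array Z-score, averaged across arrays of the same protein sequence at different concentrations or buffers and across linkers. Negative Z-scores can be read as non-binding.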

[2] = molecular target: Fuc(a1-2)Gal(b1-3)GlcNAc(b1-3)[Fuc(a1-2)Gal(b1-3)GlcNAc(b1-6)]GalNAc
In short: as §1

[3] = molecular target: Fuc(a1-2)Gal(b1-3)GlcNAc(b1-3)[Gal(b1-4)GlcNAc(b1-6)]Gal(b1-4)Glc
In short: as §1

[4] = molecular target: Fuc(a1-2)Gal(b1-3)GlcNAc(b1-3)[Neu5Ac(a2-6)Gal(b1-4)GlcNAc(b1-6)]Gal(b1-4)Glc
In short: as §1

[5] = molecular target: Fuc(a1-2)Gal(b1-3)[Fuc(a1-4)]GlcNAc(b1-2)Man(a1-3)[Fuc(a1-2)Gal(b1-3)[Fuc(a1-4)]GlcNAc(b1-2)Man(a1-3)]Man(b1-4)GlcNAc(b1-4)GlcNAc
In short: as §1

[6] = molecular target: Fuc(a1-2)Gal(b1-4)[Fuc(a1-3)]GlcNAc(b1-3)[Neu5Ac(a2-6)Gal(b1-4)GlcNAc(b1-6)]Gal(b1-4)Glc
In short: as §1

[7] = molecular target: Fuc(a1-2)[Gal(a1-3)]Gal(b1-3)GalNAc(b1-3)Gal(a1-4)Gal(b1-4)Glc
In short: as §1

[8] = molecular target: Fuc(a1-2)[Gal(a1-3)]Gal(b1-4)GlcNAc(b1-2)Man(a1-3)[Fuc(a1-2)[Gal(a1-3)]Gal(b1-4)GlcNAc(b1-2)Man(a1-6)]Man(b1-4)GlcNAc(b1-4)GlcNAc
In short: as §1

[9] = molecular target: Fuc(a1-2)[Gal(a1-3)]Gal(b1-4)GlcNAc(b1-3)[Fuc(a1-2)[Gal(a1-3)]Gal(b1-4)GlcNAc(b1-6)]GalNAc
In short: as §1

[10] = molecular target: Fuc(a1-2)[GalNAc(a1-3)]Gal(b1-4)GlcNAc(b1-2)Man
In short: as §1

[11] = molecular target: Fuc(a1-2)[GalNAc(a1-3)]Gal(b1-4)GlcNAc(b1-3)Gal(b1-4)GlcNAc(b1-3)Gal(b1-4)GlcNAc
In short: as §1

[12] = molecular target: Fuc(a1-3)[Gal(b1-4)]GlcNAc(b1-2)Man
In short: as §1

[13] = molecular target: Fuc(a1-3)[Gal(b1-4)]GlcNAc(b1-2)Man(a1-3)[Fuc(a1-3)[Gal(b1-4)]GlcNAc(b1-2)Man(a1-6)]Man(b1-4)GlcNAc(b1-4)[Fuc(a1-6)]GlcNAc
In short: as §1

[14] = molecular target: Fuc(a1-3)[Gal(b1-4)]GlcNAc(b1-3)Gal(b1-3)[Fuc(a1-4)]GlcNAc
In short: as §1

[15] = molecular target: Fuc(a1-3)[Gal3S(b1-4)]Glc
In short: as §1

Gal(a1-2)Gal = molecular target: Gal(a1-2)Gal
In short: as §1

[16] = molecular target: Gal(a1-3)Gal(b1-3)GlcNAc(b1-2)Man(a1-3)[Gal(a1-3)Gal(b1-3)GlcNAc(b1-2)Man(a1-6)]Man(b1-4)GlcNAc(b1-4)GlcNAc
In short: as §1

[17] = molecular target: Gal(a1-3)Gal(b1-3)GlcNAc(b1-6)GalNAc
In short: as §1

Gal(b1-3)GalNAc(b1-3)Gal = molecular target: Gal(b1-3)GalNAc(b1-3)Gal
In short: as §1

[18] = molecular target: Gal(b1-3)GlcNAc(b1-2)Man(a1-3)[Gal(b1-3)GlcNAc(b1-2)Man(a1-6)]Man(b1-4)GlcNAc(b1-4)[Fuc(a1-6)]GlcNAc
In short: as §1

[19] = molecular target: Gal(b1-3)GlcNAc(b1-3)Gal(b1-4)GlcNAc
In short: as §1

[20] = molecular target: Gal(b1-3)GlcNAc(b1-6)[Gal(b1-3)]GalNAc
In short: as §1

Gal(b1-3)GlcNAc6S = molecular target: Gal(b1-3)GlcNAc6S
In short: as §1

[21] = molecular target: Gal(b1-4)GalNAc(a1-3)[Fuc(a1-2)]Gal(b1-4)GlcNAc
In short: as §1

[22] = molecular target: Gal(b1-4)GlcNAc(b1-2)Man(a1-3)[Gal(b1-4)GlcNAc(b1-2)Man(a1-6)]Man(b1-4)GlcNAc(b1-4)[Fuc(a1-6)]GlcNAc
In short: as §1

[23] = molecular target: Gal(b1-4)GlcNAc(b1-2)Man(a1-3)[Man(a1-6)]Man(b1-4)GlcNAc(b1-4)GlcNAc
In short: as §1

[24] = molecular target: Gal(b1-4)GlcNAc(b1-3)Gal(b1-3)GlcNAc
In short: as §1

[25] = molecular target: Gal(b1-4)GlcNAc(b1-3)Gal(b1-4)GlcNAc(b1-3)Gal(b1-4)GlcNAc(b1-2)Man(a1-3)[Gal(b1-4)GlcNAc(b1-3)Gal(b1-4)GlcNAc(b1-3)Gal(b1-4)GlcNAc(b1-2)Man(a1-6)]Man(b1-4)GlcNAc(b1-4)[Fuc(a1-6)]GlcNAc
In short: as §1

[26] = molecular target: Gal(b1-4)GlcNAc(b1-3)Gal(b1-4)GlcNAc(b1-3)Gal(b1-4)GlcNAc(b1-2)[Gal(b1-4)GlcNAc(b1-3)Gal(b1-4)GlcNAc(b1-3)Gal(b1-4)GlcNAc(b1-6)]Man(a1-6)[Gal(b1-4)GlcNAc(b1-3)Gal(b1-4)GlcNAc(b1-3)Gal(b1-4)GlcNAc(b1-2)Man(a1-3)]Man(b1-4)GlcNAc(b1-4)[Fuc(a1-6)]GlcNAc
In short: as §1

[27] = molecular target: Gal(b1-4)GlcNAc(b1-3)Gal(b1-4)GlcNAc(b1-3)Gal(b1-4)GlcNAc(b1-3)Gal(b1-4)GlcNAc(b1-3)Gal(b1-4)GlcNAc(b1-2)[Gal(b1-4)GlcNAc(b1-3)Gal(b1-4)GlcNAc(b1-3)Gal(b1-4)GlcNAc(b1-3)Gal(b1-4)GlcNAc(b1-3)Gal(b1-4)GlcNAc(b1-6)]Man(a1-6)[Gal(b1-4)GlcNAc(b1-3)Gal(b1-4)GlcNAc(b1-3)Gal(b1-4)GlcNAc(b1-3)Gal(b1-4)GlcNAc(b1-3)Gal(b1-4)GlcNAc(b1-2)Man(a1-3)]Man(b1-4)GlcNAc(b1-4)[Fuc(a1-6)]GlcNAc
In short: as §1

B1: GS7807G-bfa-506-18-506 (Bacteroides fragilis) (protein)
chain: ASCDKFDEINTDPDATTKVTSSLLATGLLLDITSSSASKSFIYDELLAKQMAWGESMEDYQYNVFGRSGFGGYTTLINAQKMVESVSDDNVNAYDGLAHFIKAYKIFYMSMEMGDLPYEEALQGELGLVRPKYNTQKEVMNFILSDLETAYELFSTAKDFDGDPILGGSISKWKKATTAFQLKVLMHLSKKESDADLKVKERFARIVASGSLMESNEDNLQMKYADKANTVYPFHNTNTKHAGYAMLSTMLIDKFKATGDIRMFYYAKPAKAKLNEGVTADSWDAYIGTDPSLPFEQIEKAYATEQYSGFNARYTDYPSGEPVVRLGYAEQNFILAEAAVRGWISGDASAYYKKAIRAHMEFIASNTPDEEVYHHGHPITEEAIAAFLETPAIQLSGEKEEDIEKILTQRYLASFMQHPYDVYYDYRRTGYPVLPINPATNRNTMNDRLPMRWMYPKSESDYNLEHQNEALERQFGGVDDVNKLMWILQ
glycan array binding signal (z-score) [1]: 0.142
glycan array binding signal (z-score) [2]: 3.91
glycan array binding signal (z-score) [3]: 0.516
glycan array binding signal (z-score) [4]: -0.857
glycan array binding signal (z-score) [5]: 0.421
glycan array binding signal (z-score) [6]: -0.781
glycan array binding signal (z-score) [7]: -0.536
glycan array binding signal (z-score) [8]: 3.93
glycan array binding signal (z-score) [9]: 0.293
glycan array binding signal (z-score) [10]: -0.111
glycan array binding signal (z-score) [11]: -0.91
glycan array binding signal (z-score) [12]: 0.315
glycan array binding signal (z-score) [13]: 1.51
glycan array binding signal (z-score) [14]: -0.716
glycan array binding signal (z-score) [15]: -0.945
glycan array binding signal (z-score) (Gal(a1-2)Gal): -0.863
glycan array binding signal (z-score) [16]: 4.66
glycan array binding signal (z-score) [17]: 1.31
glycan array binding signal (z-score) (Gal(b1-3)GalNAc(b1-3)Gal): -0.588
glycan array binding signal (z-score) [18]: 2.73
glycan array binding signal (z-score) [19]: -0.493
glycan array binding signal (z-score) [20]: -0.028
glycan array binding signal (z-score) (Gal(b1-3)GlcNAc6S): 0.702
glycan array binding signal (z-score) [21]: -0.448
glycan array binding signal (z-score) [22]: 2.53
glycan array binding signal (z-score) [23]: 1.4
glycan array binding signal (z-score) [24]: 0.201
glycan array binding signal (z-score) [25]: 5.99
glycan array binding signal (z-score) [26]: 2.78
glycan array binding signal (z-score) [27]: 4.67
